rCAG binder – binds r(CAG) RNA repeats. r(CAG) RNA repeat, TO-PRO-1 dye displacement fluorescence. inhibition, % at 3 µM. 1.3% of 370,000 active;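 active = inhibition above the plate cutoff, the mean of all test compounds on that plate plus 3 SD, cut at about 35% in these data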;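 also: 0% = DMSO alone and 100% = 100 µM mitoxantrone as full dye displacement; higher means more dye released from RNA so lower well fluorescence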
MsrA inhibitor – inhibits bovine methionine sulfoxide reductase A; purified bovine MsrA, absorbance read-out; inhibition, % at 15.5 µM; 0.75% of 360,000 active; AID 651718; in the data active = inhibition above about 4.5%;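 also: 0% = vehicle wells with enzyme and 100% = reference inhibitor wells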
MsrA act – activates bovine MsrA enzyme; purified bovine MsrA, absorbance read-out; activation, % at 10.6 µM; 0.3% of 360,000 active; AID 602163; in the data active = activation above about 7.5%;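 also: 0% = vehicle and 100% = reference activator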
HGIII-sPLA2 inh – Blocks human group III sPLA2 activity; Q9NZ20; QFRET BODIPY PC-A2 liposome hydrolysis, fluorescence; inhibition, % at 12.2 µM; 0.56% of 370,000 active;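 active = inhibition above mean plus 3 SD of compounds lying within the high and low control bounds, cut at about 19% in these data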;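 also: 0% = median of test compound wells and 100% = no enzyme DMSO wells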
Target sequence (Q9NZ20 whole entry, looked up): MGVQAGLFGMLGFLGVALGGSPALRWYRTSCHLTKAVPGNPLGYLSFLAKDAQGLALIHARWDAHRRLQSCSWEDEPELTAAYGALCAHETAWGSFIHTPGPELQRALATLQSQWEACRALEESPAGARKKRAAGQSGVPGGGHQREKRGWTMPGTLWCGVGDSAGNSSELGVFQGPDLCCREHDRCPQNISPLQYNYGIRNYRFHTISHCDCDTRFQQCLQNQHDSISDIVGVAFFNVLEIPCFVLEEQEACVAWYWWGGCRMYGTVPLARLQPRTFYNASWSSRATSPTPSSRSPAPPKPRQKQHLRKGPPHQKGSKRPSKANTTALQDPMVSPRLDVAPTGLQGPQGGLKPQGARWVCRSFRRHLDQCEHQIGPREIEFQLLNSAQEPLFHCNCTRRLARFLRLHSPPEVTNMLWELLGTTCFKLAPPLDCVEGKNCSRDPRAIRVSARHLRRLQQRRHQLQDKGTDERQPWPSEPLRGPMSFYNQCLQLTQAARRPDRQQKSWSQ
MsrA act confirm – bovine methionine sulfoxide reductase A activation confirmed; activation, % at 10.6 µM; 12% of 1,000 active; shares compounds with MsrA act; purified bovine MsrA, absorbance read-out; in the data active = activation above about 4%;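 also: enzyme coupled to thioredoxin and thioredoxin reductase with NADPH; 0% = vehicle wells and 100% = reference activator wells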
* marks the source's active call; other numbers are inactive results; x = not tested or not shown. An excerpt weighted towards active compounds, which were near 2.8% of everything screened.

SMILES | rCAG binder | MsrA inhibitor | MsrA act | HGIII-sPLA2 inh | MsrA act confirm
O=[N+]([O-])c1ccc(N2CCN(Cc3ccncc3)CC2)cc1 | -4 | 0 | -4 | -1 | x
CC(=O)Nc1ccc(-c2nc3cc(Cl)ccc3o2)cc1 | 0 | -1 | -5 | -7 | x
O=[N+]([O-])c1ccc(-[n+]2ccc3ccccc3c2)c([N+](=O)[O-])c1 | 5 | 2 | 11* | 15 | 3
CCC(Oc1ccccc1OC)C(=O)Nc1ccc2c(c1)OCCO2 (configuration not stated) | -7 | 1 | 16* | 0 | 0
O=C(CSc1nnc(SCc2cccc3ccccc23)s1)Nc1ccc(Oc2ccccc2)cc1 | 12 | x | x | -1 | x
Cc1ccc(NC(=O)CCC(=O)NNC(=O)NC23CC4CC(CC(C4)C2)C3)cc1C | -5 | 1 | 9.0* | -16 | 0
O=C(CCCN=C1NS(=O)(=O)c2ccccc21)OCc1ccccc1 | 1 | -1 | 8.8* | 0 | -2
CCCNc1nc(C)cc(-c2cc(C(=O)NCc3ccccc3)on2)n1 | -6 | 0 | -4 | -6 | x
O=C(CCSc1ccccn1)c1ccccc1 | 0 | 2 | 7.8* | 4 | -1
Cc1cccc(N2CCN(C(=O)CCc3nc4ccccc4[nH]3)CC2C)c1 (configuration not stated) | 1 | 1 | -2 | 10 | x
O=C(O)c1ccc(COc2ccccc2/C=C2\NC(=O)N(Cc3ccc(F)cc3)C2=O)cc1 | 9 | 1 | -9 | -7 | x
COc1ccc(Cc2nnc(NC(=O)Nc3ccccc3F)s2)cc1OC | 4 | -1 | 11* | -7 | -1
Cc1ccccc1-n1nc2c(c1NC(=O)c1ccc(S(=O)(=O)N(C)C)cc1)CSC2 | 23 | 0 | -4 | -24 | x
O=C(Nc1nccs1)c1cc(-c2ccccc2)nc2ccccc12 | 4 | 2 | -5 | -1 | x
CC(=O)Nc1ccc(S(=O)(=O)Nc2nc3ccccc3nc2N2CCCC2)cc1 | 2 | 1 | -3 | 2 | x
CC(CN(C)Cc1ccccc1)OC(=O)c1cccs1 (configuration not stated) | -7 | 0 | 8.4* | -3 | -2
O=C(O)c1cccc2c1C(=O)c1ccccc1C2=O | 0 | 1 | -3 | 3 | x
CCc1ccc(NC(=O)Nc2ccc3c(c2)N(C)C(=O)CS3)cc1 | 18 | -1 | 1 | -14 | x
Cc1ccc(CNCCNCCO)s1 | -1 | -1 | -2 | 4 | x
C[n+]1c(-c2ccccc2)cc2c(=Cc3ccccc3)c3ccccc3n21 | 10 | 12* | 19* | 19 | 9.6*
Cc1cc(=O)[nH]c(SCC(=O)N2CCc3ccccc3C2)n1 | -2 | -2 | 9.5* | 6 | 1
Cc1cc(C)n(CCc2nc(-c3ccc(C(C)(C)C)cc3)cs2)n1 | 2 | 0 | 9.3* | -3 | -4
O=C(NN1C(=O)c2ccccc2NC1c1ccc([N+](=O)[O-])o1)c1ccccc1 (configuration not stated) | 2 | 3 | -4 | 4 | x
CC(C)NCC(O)c1ccc(NS(C)(=O)=O)cc1 (configuration not stated) | 0 | 3 | 7.8* | 3 | -3
COc1ccc2[nH]c(C)c(CCN3C(=O)OC(C)(C)C3(C)O)c2c1 (configuration not stated) | 6 | 0 | -4 | -5 | x
SMILES | rCAG binder | MsrA inhibitor | MsrA act | HGIII-sPLA2 inh | MsrA act confirm
COc1ccc(N2CCN(C(CNC(=O)C(=O)NC3CC3)c3ccco3)CC2)cc1 (configuration not stated) | -6 | 1 | -2 | 18 | x
CC(=O)Nc1ccc(SC[C@H](Cc2ccccc2)N2CC[C@@H](O)CCC2=O)cc1 | 1 | 0 | 9.3* | -1 | -1
CCn1c2ccccc2c2cc(NC(=O)C(C)C)ccc21 | -1 | -1 | 0 | 4 | x
CCOC(=O)Cn1nc(C)c(NC(=O)COc2ccccc2)c1C | 1 | -1 | 8.0* | -2 | 2
CCOC(=O)CN1C(=O)CN(c2ccc(C)cc2)C1=O | -4 | 2 | -3 | 2 | x
COc1cccc2c(=O)cc(C)n(CC(=O)Nc3ccc(C)c(C)c3)c12 | -1 | 0 | 9.4* | -11 | 0
Fc1ccc(C(c2ccc(F)cc2)N2CCN(C/C=C/c3ccccc3)CC2)cc1 | 3 | -1 | 8.4* | -14 | -2
Cc1cc(C)cc(N(CC(=O)Nc2ccccc2C(=O)N2CCOCC2)S(C)(=O)=O)c1 | -3 | -1 | 9.2* | -1 | -2
Cc1ccccc1Cn1cc(CCC(=O)N2CCOCC2)c2ccccc21 | -6 | 0 | -5 | -1 | x
CC(C)C(=O)N1N=C2CCCCC2C1(O)C(F)(F)F (configuration not stated) | 0 | 1 | -13 | 2 | x
O=C(Cn1ncc2c1-c1ccccc1OC2)N(Cc1ccco1)C1CCCCC1 | 7 | -1 | 7.7* | -14 | -1
O=C(COc1ccc(Cl)cc1)c1ccc(O)cc1O | 1 | 1 | -3 | -16 | x
COCCN(CCOC)Cc1cc(=O)oc2cc(C)ccc12 | -1 | 1 | 12* | -1 | -1
COc1ccc(CN2C(=O)NC3(CCCCCC3)C2=O)cc1F | 0 | 0 | -3 | 11 | x
O=C(CC(c1ccccc1)c1cc(Cl)ccc1O)N1CCOCC1 (configuration not stated) | -2 | 0 | 9.8* | -8 | 0
O=C(CSc1ccc(-c2ccccn2)nn1)N1CCCC1 | -2 | 0 | -1 | 1 | x
Cc1noc(C)c1COc1cccc(C(=O)Nc2ccc(Br)cc2F)c1 | 5 | -1 | -10 | 0 | x
CC(=O)Nc1nnc(Cc2ccccc2)s1 | 4 | -1 | 8.6* | 9 | -3
CS(=O)(=O)c1ccc(N)c(SSc2cc(S(C)(=O)=O)ccc2N)c1 | 4 | 1 | 14* | 0 | 9.8*
C/C=C/c1ccc(Oc2nnnn2-c2ccc(C(=O)O)cc2)c(OC)c1 | 11 | -1 | -3 | 0 | x
Cc1ccc([C@@H]2C[C@H]3[C@@H](CN2S(=O)(=O)c2ccc(C)cc2)C(=O)C[C@@H](c2ccc(Cl)cc2)N3S(=O)(=O)c2ccc(C)cc2)cc1 | 11 | 1 | -5 | -5 | x
CC/C(=N/NC(=O)c1ccc(Br)o1)c1ccc(Cl)cc1 | 2 | 0 | 8.3* | -1 | 0
COc1ccc(-c2nc(=S)[nH][nH]2)cc1OC | 0 | 2 | 10* | 5 | 2
CCC(=O)Nc1ccc2c(c1)C(=O)c1ccccc1C2=O | 7 | 0 | 0 | 5 | x
CC1(C)CC(=O)C2=C(C1)N(Cc1ccco1)C(=O)C2(NC(=O)c1cccnc1)C(F)(F)F (configuration not stated) | -1 | 0 | 8.2* | 1 | -2
SMILES | rCAG binder | MsrA inhibitor | MsrA act | HGIII-sPLA2 inh | MsrA act confirm
CCOc1ccc2c(c1)C(C)=CC(C)(C)N2S(=O)(=O)c1ccc(NC(C)=O)cc1 | -5 | 0 | 8.2* | -14 | -1
COc1cc(/C=C2/NC(=O)NC2=O)cc(Br)c1OCc1ccccc1 | 3 | 1 | -2 | -11 | x
O=C(O)c1cccc(N/N=C/c2ccc(F)c(F)c2)c1 | 7 | 1 | -2 | 2 | x
Cc1noc(C)c1NC(=O)N(C)C[C@H]1Oc2ccc(NC(=O)Nc3ccc(C(F)(F)F)cc3)cc2C(=O)N([C@H](C)CO)C[C@@H]1C | -1 | -1 | 19* | -25 | 0
CSc1nnc2c3c4c(sc3c(=O)n(-c3ccccc3)n12)CC(C)(C)OC4 | -5 | 1 | 24* | 7 | -3
CC(NC(=O)Cn1cccc1C(=O)c1ccccc1)c1ccccc1 (configuration not stated) | -2 | 0 | 12* | -4 | -2

Bioassay records from PubChem BioAssay.
